Experimental data reported in the supplement of paper PMC10849652.
About 7,900 targets were measured; listed, in parts, are those with a hit and a random draw of the rest. About 0.6% of all pairs of compound and target were hits. A number with no mark means an inactive call.

The targets below were run with CC1=C(C=C(C=C1)NC(=O)C2=CC(=CC=C2)N(C)C)NC(=O)C3=CC=C(C=C3)O (assay: log2 fold change, soluble protein after heating vs DMSO (PISA); higher = thermal stabilisation; K562 cells, 10 uM, 30 min; active = over 0.2 and 3.5 SD of the protein, either way, in both replicates (recomputed)).
Summary of the method: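 K562 cells (2×10^6 cells/mL) were treated with 10 μM compound for 30 min, and aliquots were heated for 3 min over 48°C-58°C. Pooled aliquots were extracted in PBS with 0.5% NP-40 at 4°C, and the supernatant after 21,000xg for 90 min was measured by TMTpro 16plex LC-MS/MS with channel sums equalised. Reported thermal stability, relative to control samples and from duplicates, is a log2 fold change.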

Chain of UniProt Q96AQ8 (Q96AQ8 whole entry, looked up): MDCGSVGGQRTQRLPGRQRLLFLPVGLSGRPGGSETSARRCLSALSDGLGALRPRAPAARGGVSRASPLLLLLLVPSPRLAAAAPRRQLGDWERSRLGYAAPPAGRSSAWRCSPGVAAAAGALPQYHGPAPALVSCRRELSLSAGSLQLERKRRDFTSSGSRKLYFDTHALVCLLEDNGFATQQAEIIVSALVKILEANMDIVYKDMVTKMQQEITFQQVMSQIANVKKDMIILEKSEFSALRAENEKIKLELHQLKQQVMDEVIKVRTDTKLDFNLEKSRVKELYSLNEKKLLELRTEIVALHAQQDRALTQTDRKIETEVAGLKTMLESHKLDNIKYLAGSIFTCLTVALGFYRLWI
Chain of UniProt Q14739 (Q14739 whole entry, looked up): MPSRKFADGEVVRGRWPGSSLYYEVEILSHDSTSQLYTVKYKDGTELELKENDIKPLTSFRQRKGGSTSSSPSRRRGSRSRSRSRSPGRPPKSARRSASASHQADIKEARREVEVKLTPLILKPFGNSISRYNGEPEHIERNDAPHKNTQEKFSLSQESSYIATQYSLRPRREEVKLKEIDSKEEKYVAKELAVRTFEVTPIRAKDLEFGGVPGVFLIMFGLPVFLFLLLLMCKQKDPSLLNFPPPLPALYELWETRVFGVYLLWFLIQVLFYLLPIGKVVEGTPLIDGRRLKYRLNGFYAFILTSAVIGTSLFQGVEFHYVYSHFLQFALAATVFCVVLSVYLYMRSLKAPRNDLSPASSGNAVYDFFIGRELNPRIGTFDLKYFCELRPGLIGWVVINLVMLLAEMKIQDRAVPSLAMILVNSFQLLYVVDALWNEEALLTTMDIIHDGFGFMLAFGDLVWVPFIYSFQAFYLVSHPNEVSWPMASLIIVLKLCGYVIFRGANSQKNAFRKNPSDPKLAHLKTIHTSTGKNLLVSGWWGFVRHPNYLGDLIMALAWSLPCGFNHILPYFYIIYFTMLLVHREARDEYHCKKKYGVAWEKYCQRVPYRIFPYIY
Chain of UniProt Q8N108 (Q8N108 whole entry, looked up): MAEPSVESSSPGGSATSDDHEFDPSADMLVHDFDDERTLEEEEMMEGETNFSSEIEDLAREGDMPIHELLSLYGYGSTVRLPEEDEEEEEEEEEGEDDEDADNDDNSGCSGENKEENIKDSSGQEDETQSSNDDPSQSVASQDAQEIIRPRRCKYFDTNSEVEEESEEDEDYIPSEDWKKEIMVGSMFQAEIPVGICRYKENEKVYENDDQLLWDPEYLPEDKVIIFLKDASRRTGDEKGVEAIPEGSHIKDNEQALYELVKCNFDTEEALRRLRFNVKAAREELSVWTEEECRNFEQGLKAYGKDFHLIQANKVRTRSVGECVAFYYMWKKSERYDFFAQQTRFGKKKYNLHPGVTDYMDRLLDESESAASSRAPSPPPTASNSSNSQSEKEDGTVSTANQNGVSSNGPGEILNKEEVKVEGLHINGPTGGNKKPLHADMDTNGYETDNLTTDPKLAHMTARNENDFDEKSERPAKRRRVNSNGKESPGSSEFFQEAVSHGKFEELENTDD
Chain of UniProt Q92615 (Q92615 whole entry, looked up): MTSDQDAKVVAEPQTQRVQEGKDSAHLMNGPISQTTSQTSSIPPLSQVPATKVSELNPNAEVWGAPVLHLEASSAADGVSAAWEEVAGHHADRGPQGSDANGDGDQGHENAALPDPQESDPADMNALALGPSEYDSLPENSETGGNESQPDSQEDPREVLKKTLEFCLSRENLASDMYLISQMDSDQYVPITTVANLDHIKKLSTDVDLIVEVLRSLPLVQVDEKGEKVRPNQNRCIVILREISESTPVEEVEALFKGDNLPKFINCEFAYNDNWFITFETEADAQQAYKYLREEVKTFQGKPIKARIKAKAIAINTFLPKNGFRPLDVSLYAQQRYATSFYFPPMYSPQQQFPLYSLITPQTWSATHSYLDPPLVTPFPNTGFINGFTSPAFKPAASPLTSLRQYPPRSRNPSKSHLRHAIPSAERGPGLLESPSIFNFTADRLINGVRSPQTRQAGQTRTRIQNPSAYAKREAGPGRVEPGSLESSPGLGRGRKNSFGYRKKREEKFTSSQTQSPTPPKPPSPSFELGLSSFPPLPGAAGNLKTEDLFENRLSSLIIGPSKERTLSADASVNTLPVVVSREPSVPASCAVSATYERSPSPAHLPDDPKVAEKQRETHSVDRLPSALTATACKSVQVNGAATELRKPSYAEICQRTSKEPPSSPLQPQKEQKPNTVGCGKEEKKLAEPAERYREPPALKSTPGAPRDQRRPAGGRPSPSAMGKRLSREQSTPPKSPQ
Chain of UniProt O00629 (O00629 whole entry, looked up): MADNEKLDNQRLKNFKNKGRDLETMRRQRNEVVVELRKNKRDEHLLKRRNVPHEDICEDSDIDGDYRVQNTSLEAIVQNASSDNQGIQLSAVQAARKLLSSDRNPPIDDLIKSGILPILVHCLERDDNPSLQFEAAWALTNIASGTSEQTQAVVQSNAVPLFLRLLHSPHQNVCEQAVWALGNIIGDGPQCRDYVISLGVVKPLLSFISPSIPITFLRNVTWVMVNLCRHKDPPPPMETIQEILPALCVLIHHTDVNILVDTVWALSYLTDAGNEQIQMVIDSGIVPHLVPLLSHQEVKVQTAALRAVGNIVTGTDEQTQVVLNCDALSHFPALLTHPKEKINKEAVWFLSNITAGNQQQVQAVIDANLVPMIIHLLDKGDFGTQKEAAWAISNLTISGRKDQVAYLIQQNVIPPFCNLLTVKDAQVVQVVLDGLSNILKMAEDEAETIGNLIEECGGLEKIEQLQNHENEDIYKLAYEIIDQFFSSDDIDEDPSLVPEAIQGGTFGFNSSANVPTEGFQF
Chain of UniProt P46734 (P46734 whole entry, looked up): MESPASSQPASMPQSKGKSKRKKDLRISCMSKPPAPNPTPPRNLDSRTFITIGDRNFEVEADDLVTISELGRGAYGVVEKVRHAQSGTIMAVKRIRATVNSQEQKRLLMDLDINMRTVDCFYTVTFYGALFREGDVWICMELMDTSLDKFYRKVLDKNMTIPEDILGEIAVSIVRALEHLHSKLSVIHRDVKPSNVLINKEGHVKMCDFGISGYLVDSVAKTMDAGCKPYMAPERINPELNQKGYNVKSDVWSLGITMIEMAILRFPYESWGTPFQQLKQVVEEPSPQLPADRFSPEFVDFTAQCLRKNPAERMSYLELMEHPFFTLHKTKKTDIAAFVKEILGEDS
Chain of UniProt Q92604 (Q92604 whole entry, looked up): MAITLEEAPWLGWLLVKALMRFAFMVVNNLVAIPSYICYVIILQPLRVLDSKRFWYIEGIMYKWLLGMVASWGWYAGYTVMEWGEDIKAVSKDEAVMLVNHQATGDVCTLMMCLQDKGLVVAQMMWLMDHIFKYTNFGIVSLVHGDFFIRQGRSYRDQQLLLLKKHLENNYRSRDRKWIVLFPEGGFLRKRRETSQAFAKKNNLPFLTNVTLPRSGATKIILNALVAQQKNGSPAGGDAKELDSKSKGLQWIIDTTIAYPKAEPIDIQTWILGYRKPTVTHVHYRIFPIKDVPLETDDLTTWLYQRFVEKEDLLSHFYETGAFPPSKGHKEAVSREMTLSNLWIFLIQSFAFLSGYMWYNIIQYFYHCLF
Chain of UniProt Q9NYL2 (Q9NYL2 whole entry, looked up): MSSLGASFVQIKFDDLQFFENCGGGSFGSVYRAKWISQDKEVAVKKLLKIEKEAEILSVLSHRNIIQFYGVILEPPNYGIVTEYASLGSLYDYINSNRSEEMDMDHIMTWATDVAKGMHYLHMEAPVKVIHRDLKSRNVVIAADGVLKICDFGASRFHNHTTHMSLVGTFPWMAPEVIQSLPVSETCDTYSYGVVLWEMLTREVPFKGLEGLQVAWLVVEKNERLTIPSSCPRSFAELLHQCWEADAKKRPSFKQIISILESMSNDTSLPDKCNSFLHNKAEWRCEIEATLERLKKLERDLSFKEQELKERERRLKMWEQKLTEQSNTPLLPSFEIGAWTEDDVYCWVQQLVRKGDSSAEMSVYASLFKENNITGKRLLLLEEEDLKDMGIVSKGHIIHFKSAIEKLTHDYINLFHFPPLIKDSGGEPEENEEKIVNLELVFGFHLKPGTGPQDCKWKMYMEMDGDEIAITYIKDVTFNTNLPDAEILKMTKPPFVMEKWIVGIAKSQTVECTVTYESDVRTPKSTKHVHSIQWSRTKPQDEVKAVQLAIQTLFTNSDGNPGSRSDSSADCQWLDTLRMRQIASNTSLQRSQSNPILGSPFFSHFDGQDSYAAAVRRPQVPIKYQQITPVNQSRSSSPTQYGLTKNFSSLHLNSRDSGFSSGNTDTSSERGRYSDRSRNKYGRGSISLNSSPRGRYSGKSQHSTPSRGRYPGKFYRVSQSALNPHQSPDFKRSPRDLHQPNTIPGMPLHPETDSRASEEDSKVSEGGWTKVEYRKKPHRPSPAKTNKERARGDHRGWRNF
Chain of UniProt Q13418 (Q13418 whole entry, looked up): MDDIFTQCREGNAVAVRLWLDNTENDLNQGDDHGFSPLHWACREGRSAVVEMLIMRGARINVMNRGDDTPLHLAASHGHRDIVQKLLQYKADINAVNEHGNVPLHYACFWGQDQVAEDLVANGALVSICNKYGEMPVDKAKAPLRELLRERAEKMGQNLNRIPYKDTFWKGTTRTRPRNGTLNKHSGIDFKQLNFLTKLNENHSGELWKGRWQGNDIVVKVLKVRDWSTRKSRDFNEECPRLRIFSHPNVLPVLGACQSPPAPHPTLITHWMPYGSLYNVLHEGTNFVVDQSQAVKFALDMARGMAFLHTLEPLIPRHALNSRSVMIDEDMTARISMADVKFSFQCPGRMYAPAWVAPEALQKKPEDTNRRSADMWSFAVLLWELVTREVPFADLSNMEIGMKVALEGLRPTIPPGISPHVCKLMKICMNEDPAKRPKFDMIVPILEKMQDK
Chain of UniProt Q96A72 (Q96A72 whole entry, looked up): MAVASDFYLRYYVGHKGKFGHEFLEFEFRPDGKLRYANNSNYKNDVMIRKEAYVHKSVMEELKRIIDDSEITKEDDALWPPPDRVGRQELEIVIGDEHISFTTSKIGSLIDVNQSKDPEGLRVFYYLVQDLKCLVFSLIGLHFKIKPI

| Target | log2 fold change |
| --- | --- |
| MCUR1 (UniProt Q96AQ8) | -0.067 |
| ITPRIP (UniProt Q8IWB1) | 0.007 |
| MAP2K1 (UniProt Q02750) | 0.001 |
| LPGAT1 (UniProt Q92604) | 0 |
| LMNB1 (UniProt P20700) | 0.027 |
| LTV1 (UniProt Q96GA3) | -0.04 |
| MAIP1 (UniProt Q8WWC4) | -0.005 |
| MIER1 isoform 12 (UniProt Q8N108) | 0.016 |
| KCT2 (UniProt Q8NC54) | 0.007 |
| KPNA4 (UniProt O00629) | 0.007 |
| MAPK12 (UniProt P53778) | 0.017 |
| LDLR (UniProt P01130) | 0.006 |
| LMF2 (UniProt Q9BU23) | -0.07 |
| LTN1 isoform 3 (UniProt O94822) | -0.031 |
| LRPPRC (UniProt P42704) | -0.054 |
| MAD2L1 (UniProt Q13257) | -0.035 |
| LARP4B (UniProt Q92615) | 0.032 |
| ILK (UniProt Q13418) | -0.053 |
| LTO1 (UniProt Q8WV07) | -0.042 |
| KIF3A (UniProt Q9Y496) | -0.013 |

| Target | log2 fold change |
| --- | --- |
| MAP3K20 (UniProt Q9NYL2) | -0.098 |
| MAGOHB (UniProt Q96A72) | -0.062 |
| MAP3K4 isoform 2 (UniProt Q9Y6R4) | 0.026 |
| LIMA1 isoform 4 (UniProt Q9UHB6) | 0.133 |
| MAGEC2 (UniProt Q9UBF1) | 0.045 |
| MAP2K3 isoform 3 (UniProt P46734) | -0.074 |
| MAGEA9 (UniProt P43362) | 0.05 |
| ILVBL (UniProt A1L0T0) | -0.052 |
| MDN1 (UniProt Q9NU22) | -0.021 |
| KIF21A isoform 4 (UniProt Q7Z4S6) | -0.067 |
| LNPK (UniProt Q9C0E8) | 0.01 |
| LRBA (UniProt P50851) | 0 |
| LEMD3 (UniProt Q9Y2U8) | -0.071 |
| LAMP2 (UniProt P13473) | 0.093 |
| KLHDC4 (UniProt Q8TBB5) | -0.003 |
| LBR (UniProt Q14739) | -0.035 |
| KHDC4 (UniProt Q7Z7F0) | -0.055 |
| MAP4K4 isoform 3 (UniProt O95819) | 0.013 |
| LEMD2 (UniProt Q8NC56) | -0.02 |
